Shown are actives, neighbours in structure and some others; about 19% of the full set was active somewhere.
HT1080-NT tox – kills 2HG-producing HT-1080-NT fibrosarcoma cells; HT-1080-NT fibrosarcoma viability, CellTiter-Glo ATP luminescence, 48 h; Potency, µM (series often up to 46.1 µM), without a hit: top-dose activity, negative = less viability, actives largely listed as cytotoxic; 360,000 compounds, 1.6% hits; AID 686970;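 note: NT is the 2HG producing partner of a matched IDH1 knockdown line; potency is the fitted concentration of half-maximal effect; 0% = DMSO-treated cells and -100% = media-only wells without cells; nearly all actives have a fitted effect of over 55% in size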
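HT-1080-NT fibrosarcoma cells (2HG-overproducing), 750 cells/well in RPMI with 5% FBS, dosed after 2 h and incubated 48 h at 37C. CellTiter-Glo luminescence normalized to DMSO and no-cell wells; concentration-response curves fitted and classed.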
TDP1 cell CPT – DT40-hTDP1 cell growth loss with CPT. Potency, µM (series often up to 46.2 µM), inactives show at the top dose activity change, negative = growth inhibition, hits mostly inhibitors. AID 686979. chicken DT40 Tdp1-/-;hTDP1 cells + 20 nM CPT, ATP luminescence, 48 h. 420,000 compounds, 12% hits; note: potency is the fitted concentration of half-maximal effect; nearly all actives have a fitted effect of over 55% in size
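Chicken DT40 Tdp1-/- cells complemented with human TDP1, 400 cells/well, exposed to compounds plus 20 nM camptothecin for at least 48 h at 37 C; viability read as ATP content by CellTiter-Glo luminescence.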
ELG1 repair inh – blocks ELG1-dependent DNA repair in HEK293T cells; HEK293T ELG1-luciferase reporter, luminescence, 16 h; DNA damage induced by 5-fluorouridine; Potency, µM (highest dose often 46.1 µM), for the others: top-dose activity change, negative = inhibition, usual class: inhibitors; 330,000 compounds, 2.3% hits; note: potency is the fitted concentration of half-maximal effect; nearly all actives have a fitted effect of over 55% in size
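DMSO vehicle served as the neutral condition. Each well held 2,000 cells given 5-fluorouridine plus compound; after 16 hr at 37 °C/5% CO2, ONE-Glo was added and luciferase measured 30 min later.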
IL1B secr inh – inflammasome signaling inhibition, IL-1 beta readout | activity change, % at 57.5 µM | 360,000 compounds, 4.7% hits | THP-1 LPS/ATP IL-1B secretion, AlphaLISA, 16 h; stronger effect = lower value | AID 743279; in the data active = activity change below about -50%; inconclusive = mostly about -30% to -49%
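Secreted IL-1B measured by AlphaLISA bead assay after 16 h compound exposure of THP-1 cells; compounds (final up to 57.5 uM) added 1 h before LPS (250 ng/mL) and ATP (1.25 mM) stimulation; lower signal means less secretion.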
DT40 TDP1 no CPT – qHTS for Inhibitors of human tyrosyl-DNA phosphodiesterase 1 (TDP1): qHTS in cells in absence of CPT; AID 686978, 2013; 420,000 compounds, 15% hits; DT40 Tdp1-/- hTDP1 cells, no CPT, ATP luminescence, 48 h; Potency, µM (doses to about 46.2 µM), inactives show top-dose activity change, negative = growth inhibition, hits mostly inhibitors; note: potency is the fitted concentration of half-maximal effect; nearly all actives have a fitted effect of over 55% in size
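Stably hTDP1-transfected Tdp1-null chicken DT40 cells were treated with library compounds minus camptothecin and grown for at least 48 hr at 37 °C, after which cellular ATP was quantified by luminescence.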
HT1080 IDH1KD tx – HT-1080 IDH1 knockdown cell toxicity (counter line); HT-1080 IDH1 knockdown viability, ATP luminescence, 48 h; Potency, µM (titrated, usually from 46.1 µM), for inactives: at the top dose activity, negative = toxicity, actives largely listed as cytotoxic; 360,000 compounds, 2% hits; AID 686971;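 note: potency is the fitted concentration of half-maximal effect; 0% = DMSO wells and -100% = cell-free medium wells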
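After a 2 h attachment period, IDH1KD HT-1080 cells took pin-transferred compound for 48 h at 37 °C; ATP-based luminescence after 10 min room-temperature reagent incubation reported viability.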
Active calls of the source: *. Unless noted, calls come from the whole dose curve; as a rule, active = well fitted curve in the direction sought with a large enough effect; inconclusive = small, poorly fitted or top-dose-only effect, or another doubt; inactive = no such curve, though single readings can be large; an effect the other way counts as inactive or inconclusive. Unless noted, % is set by controls: 0 for no effect and ±100 for the full control effect.

Screening O=C1C(=O)N(Cc2cccs2)c2ccccc21 returned HT1080-NT tox 2%, TDP1 cell CPT 4.6µM*, ELG1 repair inh -11%, IL1B secr inh -8, DT40 TDP1 no CPT 5.2µM* and HT1080 IDH1KD tx inconclusive.
Screening O=C(Cn1nnc(-c2cccc(C(F)(F)F)c2)n1)NCc1ccc(F)cc1 returned TDP1 cell CPT -24% and DT40 TDP1 no CPT -28%.
Screening COc1ccccc1NC(=O)Cn1cnc2sc(C(=O)Nc3ccc(OC)c(OC)c3)c(C)c2c1=O returned HT1080-NT tox 8%, TDP1 cell CPT 11%, ELG1 repair inh -9%, IL1B secr inh 78, DT40 TDP1 no CPT 1% and HT1080 IDH1KD tx -8%.
For NC(=O)CC(NC(=O)c1cccc(Br)c1)c1ccc(N2CCC(N3CCCC3)CC2)c([N+](=O)[O-])c1 (stereo unspecified) the results were HT1080-NT tox 8%, TDP1 cell CPT 5%, ELG1 repair inh 0%, IL1B secr inh -1, DT40 TDP1 no CPT -19% and HT1080 IDH1KD tx 9%.
`CCOC(=O)c1ccccc1NC(=O)N1CCc2c(sc(C)c2CC)C1c1ccccc1` (stereo unspecified) gave TDP1 cell CPT inconclusive and DT40 TDP1 no CPT 16µM*.
For CC(C)CCCN1C(Nc2ccccc2)=NC[C@@H]1CC(C)C the results were HT1080-NT tox -1%, TDP1 cell CPT inconclusive, ELG1 repair inh -10%, IL1B secr inh -28, DT40 TDP1 no CPT 18µM* and HT1080 IDH1KD tx 0%.
COc1ccc(COCC(O)CN2CCC(CN3C(=O)c4cccc5cccc(c45)C3=O)CC2)cc1OC (stereo unspecified) was read as HT1080-NT tox inconclusive, TDP1 cell CPT inconclusive, ELG1 repair inh inconclusive, IL1B secr inh -88*, DT40 TDP1 no CPT 21µM* and HT1080 IDH1KD tx inconclusive.
Screening CCCn1nnc(NC(=S)NC(=O)c2cccs2)n1 returned HT1080-NT tox 9%, TDP1 cell CPT 21µM*, ELG1 repair inh inconclusive, IL1B secr inh 0, DT40 TDP1 no CPT 18µM* and HT1080 IDH1KD tx 8%.
For CC(C)(C)c1nc(SCC(=O)NC2CCCC2)c2ccccc2n1 the results were HT1080-NT tox -14%, TDP1 cell CPT -24%, ELG1 repair inh -1%, IL1B secr inh -62*, DT40 TDP1 no CPT -25% and HT1080 IDH1KD tx -17%.
COc1cc(-c2c(-c3ccc4c(c3)OCO4)noc2-c2ccsc2)cc(OC)c1OC was read as TDP1 cell CPT inconclusive and DT40 TDP1 no CPT -28%.
Screening CCOC(=O)C1=C(CSc2nc(C)cc(C)c2C#N)OC(N)=C(C#N)C1c1ccccc1 (stereo unspecified) returned HT1080-NT tox 12%, TDP1 cell CPT inconclusive, ELG1 repair inh inconclusive, IL1B secr inh 12, DT40 TDP1 no CPT 23µM* and HT1080 IDH1KD tx 17%.
COc1cc(=O)n2c(c1C(=O)NCc1ccc3c(c1)OCO3)CCN(C(=O)c1cccc(F)c1)CC2 was read as TDP1 cell CPT 0% and DT40 TDP1 no CPT 5%.
For CC(C)CCCN1C(Nc2ccccc2)=NC[C@@H]1Cc1ccccc1 the results were HT1080-NT tox -21%, TDP1 cell CPT inconclusive, ELG1 repair inh -29%, IL1B secr inh inconclusive, DT40 TDP1 no CPT 16µM* and HT1080 IDH1KD tx -28%.
Screening Cc1cccc(C)c1OCC(=O)NCC1(N2CCOCC2)CCCCC1 returned TDP1 cell CPT 16µM* and DT40 TDP1 no CPT inconclusive.
CCCCN1C(C)=CC(=C2C(=O)c3ccccc3C2=O)C=C1C was read as HT1080-NT tox 3%, TDP1 cell CPT -19%, ELG1 repair inh inconclusive, IL1B secr inh 0, DT40 TDP1 no CPT inconclusive and HT1080 IDH1KD tx 4%.
Screening COc1ccc(C(=O)c2cc([N+](=O)[O-])ccc2N2CCOCC2)cc1 returned HT1080-NT tox inconclusive, TDP1 cell CPT 0.026µM*, ELG1 repair inh inconclusive, IL1B secr inh 2, DT40 TDP1 no CPT 0.033µM* and HT1080 IDH1KD tx 0.15µM*.
For COCC(=O)N1CCC[C@@]2(CCN(c3ccccc3)C2)C1 the results were TDP1 cell CPT 6% and DT40 TDP1 no CPT -9%.
Screening Cc1cc(C(=O)COc2cccc(-n3cnnn3)c2)c(C)n1-c1ccccc1 returned HT1080-NT tox -13%, TDP1 cell CPT 23µM*, ELG1 repair inh inconclusive, IL1B secr inh inconclusive, DT40 TDP1 no CPT 21µM* and HT1080 IDH1KD tx -29%.
COc1ccc(-c2nnc(SCC(=O)Oc3cccc(C)c3C)o2)cc1 was read as TDP1 cell CPT 6% and DT40 TDP1 no CPT 3%.
Screening Cc1ccc(NC(=O)c2cnc(N3CCN(c4ccccn4)CC3)c3ccccc23)c(Br)c1 returned HT1080-NT tox -14%, TDP1 cell CPT 15µM*, ELG1 repair inh inconclusive, IL1B secr inh -28, DT40 TDP1 no CPT 13µM* and HT1080 IDH1KD tx inconclusive.
`CCn1c(SCc2ccccc2)nc2cc(S(N)(=O)=O)ccc21` gave HT1080-NT tox -17%, TDP1 cell CPT -24%, ELG1 repair inh -26%, IL1B secr inh 21, DT40 TDP1 no CPT inconclusive and HT1080 IDH1KD tx 0%.
For O=C(O)CCCC(=O)Nc1ccn(-c2ccccc2)n1 the results were HT1080-NT tox -1%, TDP1 cell CPT 18µM*, ELG1 repair inh -1%, IL1B secr inh 47, DT40 TDP1 no CPT inconclusive and HT1080 IDH1KD tx -4%.
Cc1ccc(NS(=O)(=O)c2cccc(C(=O)NC3CC3)c2)c(C)c1 was read as HT1080-NT tox 1%, TDP1 cell CPT -20%, ELG1 repair inh 0%, IL1B secr inh -30, DT40 TDP1 no CPT -14% and HT1080 IDH1KD tx -2%.

From PubChem
